The full ranking holds about 16,000 sequences; the median of “rpm ratio (pull-down/input)” is about 0.5, and the highest 2% start at about 5.5. This is one part of a sample in which the highest values are shown more often than they occur.

This assay addresses T1, MBP-FoxP3dN (Mus musculus, UniProt Q99JB6 188-423).
T1 sequence: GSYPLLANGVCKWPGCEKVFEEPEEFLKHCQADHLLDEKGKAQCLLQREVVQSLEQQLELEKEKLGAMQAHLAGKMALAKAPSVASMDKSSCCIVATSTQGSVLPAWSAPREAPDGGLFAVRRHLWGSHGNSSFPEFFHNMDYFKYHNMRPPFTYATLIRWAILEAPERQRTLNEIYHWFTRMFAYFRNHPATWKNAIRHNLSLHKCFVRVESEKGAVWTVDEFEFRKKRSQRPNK
Put plainly: PD-seq (MBP pull-down with sequencing); 20 mM Tris-HCl pH 7.5, 100 mM NaCl, 1.5 mM MgCl2, 0.4 uM protein, 0.1 uM dsDNA library, 30 min, room temperature, amylose pull-down; high values mean tight binding. The conditions noted are these: protein: recombinant; tags: His6-MBP; chain copies: 2; dsDNA, one strand shown. Put shortly: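 Mouse FoxP3 or FoxP1 fragment lacking the N-terminus, His6-MBP-tagged and expressed in E. coli, was incubated at 0.4 µM with 0.1 µM Klenow-filled degenerate double-stranded DNA library for 30 min at room temperature in Tris pH 7.5 buffer with NaCl and MgCl2. Complexes captured on amylose resin were washed three times and their DNA sequenced on Illumina. Binding is reads-per-million enrichment of pull-down over input, replicates pooled.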
For “GATGATTGTTCTCCCAGCTGATGAATTTGTTAGGTCGAGTAAACAAATTTTCCTAATCTTTCTGTTCAAGCGCCATCTAC”, the binding signal is 5.73 RPM ratio (pull-down/input). In the case of “GATGATTGTTCTCCCAGCTGATGAATTGTTTTCTTCGAGTAAACAAATTTTCCTAATCTTTCTGTTCAAGCGCCATCTAC”, the binding signal is 4.15 RPM ratio (pull-down/input). As to “GATGATTGTTCTCCCAGCTGATGAATTTTGTTCGTCGAGTAAACAAATTTTCCTAATCTTTCTGTTCAAGCGCCATCTAC”, the binding signal is 1.45 RPM ratio (pull-down/input). With “GATGATTGTTCTCCCAGCTGATGAATTAACAAATTCGAGTAAACAAATTTTCCTAATCTTTCTGTTCAAGCGCCATCTAC” the figure was 0.494 RPM ratio (pull-down/input); with “GATGATTGTTCTCCCAGCTGATGAATTGGGAACTTCGAGTAAACAAATTTTCCTAATCTTTCTGTTCAAGCGCCATCTAC”, 0.252 RPM ratio (pull-down/input). As to “GATGATTGTTCTCCCAGCTGATGAATTGTTTTGCTCGAGTAAACAAATTTTCCTAATCTTTCTGTTCAAGCGCCATCTAC”, the binding signal was 3.65 RPM ratio (pull-down/input).

Turning to “GATGATTGTTCTCCCAGCTGATGAATTCTCTGCATCGAGTAAACAAATTTTCCTAATCTTTCTGTTCAAGCGCCATCTAC”, the binding signal is 0.793 RPM ratio (pull-down/input).

On to “GATGATTGTTCTCCCAGCTGATGAATTCGGCCATTCGAGTAAACAAATTTTCCTAATCTTTCTGTTCAAGCGCCATCTAC”, for which the binding signal was 3.92 RPM ratio (pull-down/input). “GATGATTGTTCTCCCAGCTGATGAATTAACTGTGTCGAGTAAACAAATTTTCCTAATCTTTCTGTTCAAGCGCCATCTAC”: the binding signal is 0.556 RPM ratio (pull-down/input).

Regarding “GATGATTGTTCTCCCAGCTGATGAATTACACTATTCGAGTAAACAAATTTTCCTAATCTTTCTGTTCAAGCGCCATCTAC”, the binding signal was 0.606 RPM ratio (pull-down/input). As for “GATGATTGTTCTCCCAGCTGATGAATTTTGCCTTTCGAGTAAACAAATTTTCCTAATCTTTCTGTTCAAGCGCCATCTAC”, the binding signal is 5.56 RPM ratio (pull-down/input). Consider “GATGATTGTTCTCCCAGCTGATGAATTTGGTGCCTCGAGTAAACAAATTTTCCTAATCTTTCTGTTCAAGCGCCATCTAC”, for which the binding signal was 1.91 RPM ratio (pull-down/input). Next, “GATGATTGTTCTCCCAGCTGATGAATTCATTTGTTCGAGTAAACAAATTTTCCTAATCTTTCTGTTCAAGCGCCATCTAC”: 3.73 RPM ratio (pull-down/input).

As for “GATGATTGTTCTCCCAGCTGATGAATTTGCCTCTTCGAGTAAACAAATTTTCCTAATCTTTCTGTTCAAGCGCCATCTAC”, the binding signal was 2.52 RPM ratio (pull-down/input). Next, “GATGATTGTTCTCCCAGCTGATGAATTCTTTGCATCGAGTAAACAAATTTTCCTAATCTTTCTGTTCAAGCGCCATCTAC”: 0.99 RPM ratio (pull-down/input); “GATGATTGTTCTCCCAGCTGATGAATTCAAGTTTTCGAGTAAACAAATTTTCCTAATCTTTCTGTTCAAGCGCCATCTAC”: 0.454 RPM ratio (pull-down/input); “GATGATTGTTCTCCCAGCTGATGAATTATCATCGTCGAGTAAACAAATTTTCCTAATCTTTCTGTTCAAGCGCCATCTAC”: 0.418 RPM ratio (pull-down/input).

Regarding “GATGATTGTTCTCCCAGCTGATGAATTTAGGCATTCGAGTAAACAAATTTTCCTAATCTTTCTGTTCAAGCGCCATCTAC”, the binding signal is 5.38 RPM ratio (pull-down/input). On to “GATGATTGTTCTCCCAGCTGATGAATTATACTTGTCGAGTAAACAAATTTTCCTAATCTTTCTGTTCAAGCGCCATCTAC”, for which the binding signal is 1.05 RPM ratio (pull-down/input). Next, “GATGATTGTTCTCCCAGCTGATGAATTGTATTGTTCGAGTAAACAAATTTTCCTAATCTTTCTGTTCAAGCGCCATCTAC”: 6.04 RPM ratio (pull-down/input); “GATGATTGTTCTCCCAGCTGATGAATTTCAGCAATCGAGTAAACAAATTTTCCTAATCTTTCTGTTCAAGCGCCATCTAC”: 1.94 RPM ratio (pull-down/input); “GATGATTGTTCTCCCAGCTGATGAATTTGTTGTGTCGAGTAAACAAATTTTCCTAATCTTTCTGTTCAAGCGCCATCTAC”: 8.35 RPM ratio (pull-down/input). As to “GATGATTGTTCTCCCAGCTGATGAATTGGATTTATCGAGTAAACAAATTTTCCTAATCTTTCTGTTCAAGCGCCATCTAC”, the binding signal is 1.47 RPM ratio (pull-down/input). With “GATGATTGTTCTCCCAGCTGATGAATTGTGCGTTTCGAGTAAACAAATTTTCCTAATCTTTCTGTTCAAGCGCCATCTAC”, the binding signal is 5.5 RPM ratio (pull-down/input). Regarding “GATGATTGTTCTCCCAGCTGATGAATTTTGCCTGTCGAGTAAACAAATTTTCCTAATCTTTCTGTTCAAGCGCCATCTAC”, the binding signal was 5.62 RPM ratio (pull-down/input). For “GATGATTGTTCTCCCAGCTGATGAATTCTTAAGTTCGAGTAAACAAATTTTCCTAATCTTTCTGTTCAAGCGCCATCTAC”, the binding signal is 0.237 RPM ratio (pull-down/input).

For “GATGATTGTTCTCCCAGCTGATGAATTCCCTGCATCGAGTAAACAAATTTTCCTAATCTTTCTGTTCAAGCGCCATCTAC”, the binding signal was 0.746 RPM ratio (pull-down/input).

For “GATGATTGTTCTCCCAGCTGATGAATTTAAAGACTCGAGTAAACAAATTTTCCTAATCTTTCTGTTCAAGCGCCATCTAC”, the binding signal is 0.245 RPM ratio (pull-down/input). Turning to “GATGATTGTTCTCCCAGCTGATGAATTTGTTTATTCGAGTAAACAAATTTTCCTAATCTTTCTGTTCAAGCGCCATCTAC”, the binding signal is 7.73 RPM ratio (pull-down/input). On to “GATGATTGTTCTCCCAGCTGATGAATTTCGCAAATCGAGTAAACAAATTTTCCTAATCTTTCTGTTCAAGCGCCATCTAC”, for which the binding signal is 0.634 RPM ratio (pull-down/input). In the case of “GATGATTGTTCTCCCAGCTGATGAATTCGCCTCCTCGAGTAAACAAATTTTCCTAATCTTTCTGTTCAAGCGCCATCTAC”, the binding signal is 2.15 RPM ratio (pull-down/input). On to “GATGATTGTTCTCCCAGCTGATGAATTCCTCGACTCGAGTAAACAAATTTTCCTAATCTTTCTGTTCAAGCGCCATCTAC”, for which the binding signal is 0.213 RPM ratio (pull-down/input).

The record behind these values is publication PMC12820563, “FoxP3 forms a head-to-head dimer in vivo and stabilizes its multimerization on adjacent microsatellites”.
